Laboratory results: paper PMC4552634, “A New Set of Chemical Starting Points with Plasmodium falciparum Transmission-Blocking Potential for Antimalarial Drug Discovery” (PLoS ONE, 2015)
Hit rate of the full screen: of about 13,000 compounds, about 3,200 (25%) showed an effect of 50% or more. The list shows a part of the results.

system: P. falciparum stage V gametocytes; set-up: BacTiter-Glo ATP luminescence viability of purified stage V gametocytes in 384-well plates, per cent inhibition versus DMSO; conditions: 48 h, 5 µM; inhibitor

Structure (SMILES) | % Inhibition [%]
COc1ccc(NC(=O)c2ccc3[nH]c(-c4ccc(Cl)cc4)cc3c2)cc1OCCN(C)C [TCMDC-138706] | -82.62
CCCC(CC)n1ccc2c3c(N)nc(N)nc3ccc21 (stereo not shown) [TCMDC-137948] | 17.27
CC[C@H]1CN2CC[C@@H]1C[C@H]2[C@H](O)c1cc(-c2ccc(F)cc2)nc2ccc(O)cc12 [TCMDC-141378] | 55.28
C=CCN1CCC(N(Cc2cccc(Oc3ccccc3)c2)C(=O)C(c2ccccc2)c2ccccc2)CC1 [TCMDC-139601] | 20.39
COc1cc2c(c(OC)c1[N+](=O)[O-])C=CC1(O2)N(C)c2ccc([N+](=O)[O-])cc2C1(C)C (stereo not shown) [TCMDC-124133] | 52.65
O=S(=O)(NCCN1CCCC1)c1ccc(-c2cccc(CNCCc3cccs3)c2)s1 [TCMDC-132376] | 19.55
CCCCSc1nc2c(c(=O)n1Cc1ccco1)C1(CCCCC1)Cc1ccccc1-2 [TCMDC-123896] | -14.5
Cc1c(CNCCCNc2nc3cscc3[nH]2)sc(C(F)F)c1Br [TCMDC-141336] | 21.93
CCOc1cc(C(=O)Nc2ccc(-c3nc4ccccc4[nH]3)cc2)cc(OCC)c1OCC [TCMDC-125676] | -48.5
CCN1CCN(C(=O)NC(C(=O)N2CCCC(COc3ccc(Cc4ccccc4)cc3)C2)c2cccs2)C(=O)C1=O (stereo not drawn) [TCMDC-139273] | 35.06
Cn1nc(C(F)(F)F)c(-c2ccc(F)cc2)c1NC(=O)Nc1ccc(F)cc1 [TCMDC-124506] | 65.51
COc1ccc2nccc(CCN3CC(O)C(CNCc4ccc5c(n4)NC(=O)CS5)C3)c2n1 (stereo not shown) [TCMDC-136132] | 27.64
CCN1CCC(N(Cc2ccc(-c3ccc(C(F)(F)F)cc3)cc2)C(=O)Cn2c(CCc3cccc(F)c3F)nc(=O)c3ccccc32)CC1 [TCMDC-141048] | 116.3
CCOc1ccc(C(=O)Nc2nonc2-c2ccc(OC)c(OC)c2)cc1 [TCMDC-125402] | 33.5
Cc1cc(-c2ccc(NC(=O)N3CCc4cc(Cl)c(N5CCN(C)CC5)cc43)cc2)ccc1C#N [TCMDC-139292] | 55.12
CCOC(=O)c1cc(C(=O)OC)c2ccccn12 [TCMDC-124299] | 4.818
N#Cc1ccc(N(CC(=O)NCCc2ccc(F)cc2)CC2CC2)c2ccccc12 [TCMDC-135573] | -38.52
O=C(NCCCCN1CC=C(c2ccc3c(c2OCc2ccccc2)CCCC3)CC1)c1ccc(-c2ccc(C(F)(F)F)cc2)cc1 [TCMDC-138746] | -33.61
COC(=O)Nc1cc(C(F)(F)F)ccc1N1CCCC(NS(=O)(=O)c2ccc(C(C)(C)C)cc2)C1 (stereo not shown) [TCMDC-134158] | -30.72
COc1cc(CNCCCNc2cc(=O)c3ccccc3[nH]2)c2c(c1)C(C)CN2C(=O)OC(C)(C)C (stereo not shown) [TCMDC-140390] | -23.23
Cn1cncc1C(=O)Nc1cccc(-c2csc(-c3nc4ccccc4[nH]3)c2)c1 [TCMDC-132396] | -5.264
CCc1c(CCNCCc2cccc(CCNCCc3ccc(OC)c(OC)c3CC)c2)ccc(OC)c1OC [TCMDC-132056] | 108.6
CN(C)c1ccc(N2C(N)=NC(N)=NC23CCCC3)cc1 [TCMDC-123607] | 9.069
Cc1cc(C(=O)CN2C(=O)NC3(CCOc4ccccc43)C2=O)c(C)n1Cc1ccco1 (stereo not shown) [TCMDC-125252] | 14.93
COc1ccc2ccccc2c1CNCCCCCCNCc1c(OC)ccc2ccccc12 [TCMDC-137915] | 112.9
CC(C)CCN1CCC(Oc2ccc(NC(=O)c3ccccc3)cc2Cl)CC1 [TCMDC-133977] | 11.22

Structure (SMILES) | % Inhibition [%]
CCCCNC[C@@H](O)[C@H](Cc1ccccc1)NC(=O)c1cc(NCC)cc(N2CCCCS2(=O)=O)c1 [TCMDC-135177] | 4.465
O=C(Nc1ccc(F)cc1)NC1CCN(c2ccnc3cc(Cl)ccc23)CC1 [TCMDC-133570] | -24.37
c1ccc2c3c([nH]c2c1)C(c1ccc2c(c1)CCO2)N(c1ncnc(N2CCN(CCCN4CCOCC4)CC2)n1)CC3 (stereo not shown) [TCMDC-138517] | 42.57
CCOc1cc(CC)ccc1C1CCN(CCN2CCC(NC(=O)c3ccc(-c4ccc(C(C)=O)cc4)cc3)CC2)CC1 [TCMDC-138882] | -11.21
COc1ccc2nc3cc(Cl)ccc3c(Nc3ccc(O)c(CN4CC5CCC(CC5)C4)c3)c2c1.Cl [TCMDC-142013] | -78.53
Cc1cccc2nc(-c3cccc(-c4ccc(CNCCCN5CCCC5=O)cc4)c3)[nH]c12.O=C(O)C(F)(F)F [TCMDC-132753] | 7.956
COc1ccc2nccc([C@@H](O)CN3CCC(NC(=O)/C=C/c4ccc5ccccc5n4)CC3)c2c1 [TCMDC-141104] | 76.48
Cc1cc(C)n(-c2nc(Nc3cccc(C(F)(F)F)c3)nc(-n3nc(C)cc3C)n2)n1 [TCMDC-125770] | 16.09
Cc1ccccc1C1CCN(C2CCC(NC(=O)/C=C/c3cc(F)ccc3F)CC2)CC1 (stereo not drawn) [TCMDC-133510] | -90.23
CCC1(CC)N=C(N)N=C(N)C1c1ccc(Cl)c(Cl)c1 (stereo not shown) [TCMDC-137597] | 8.83
Cc1cc(N2CCOCC2)nc(Nc2ccc(NC(=O)c3cccc4ccccc34)cc2)n1 [TCMDC-124962] | 3.103
Cc1c(C(=O)NCc2ccncc2)sc2nc(-c3cccc([N+](=O)[O-])c3)cn12 [TCMDC-124992] | -38.46
CN1CCN(c2cccc(-c3nnc(-c4ccc(OCC(=O)NCc5ccc(C(F)(F)F)cc5)c([N+](=O)[O-])c4)o3)c2)CC1 [TCMDC-134942] | 2.294
CCNc1cc(C)nc(Nc2ccc(NC(=O)Cc3ccc(OC)cc3)cc2)n1 [TCMDC-124983] | 15.74
Oc1ccc(CCCNc2nc(NCc3cccc4ccccc34)nc(NC3CCNCC3)n2)cc1 [TCMDC-133392] | 57.4
O=S(=O)(c1cc(Cl)c(Cl)cc1Cl)N1CCCCC(c2ccc(C(F)(F)F)cc2)=N1 [TCMDC-134542] | -0.152
O=C(NCCCCN1CCC(c2ccc3ccccc3c2O)CC1)c1ccc(NC(=O)c2ccc(Cl)cc2)cc1 [TCMDC-138654] | 82.05
O=C1Nc2cccc3c2C1(CCCCCN1CCC(c2c[nH]c4ccncc24)CC1)CCC3 (stereo not drawn) [TCMDC-140504] | 73.67
O=C(NCCN1CCCC1)N1CCCN(c2ncnc3cc(-c4ccc(F)cc4)sc23)CC1 [TCMDC-134393] | 93.57
COC(=O)c1ccc(CC(C)NCC(O)c2cc(Cl)c(N)c(Cl)c2)cc1 (stereo not drawn) [TCMDC-131421] | 9.503
CCn1c(O)c(N=NC(=S)N2CCCC2)c2ccccc21 [TCMDC-138077] | 9.29
CCCC(C)Nc1nc(C)cc(N[C@@H](CC(C)C)C(=O)NCCOc2ccccc2)n1 (stereo partly shown) [TCMDC-134898] | -16.46
COc1ccc(CNCc2cccc(-c3ccc(-c4nc5ccccc5[nH]4)cc3)c2)cc1.O=C(O)C(F)(F)F [TCMDC-132718] | 76.66
N#Cc1cccc(C(=O)Nc2cccc(-c3cccc(CN4CCNCC4)c3)c2)c1 [TCMDC-132660] | 26.75
Cc1ccc(C)c(Cn2c(N3CCC(C(=O)NCc4cccs4)CC3)nc3ccccc32)c1 [TCMDC-124399] | -1.754
Oc1ccc(Cl)cc1CN1CCC2(CCCN(CC3CCC3)C2)C1 (stereo not shown) [TCMDC-124637] | -23.05

Structure (SMILES) | % Inhibition [%]
Cc1ccoc1C(=O)Nc1cccc(-c2cccc(-c3nc4ccc(C(F)(F)F)cc4[nH]3)c2)c1 [TCMDC-136835] | 10.66
O=C(NCC1CCC(C(=O)NCCN2CCCCC2)CC1)c1ccc(O)c(-c2ccc(Cl)c(Cl)c2)c1 (stereo not drawn) [TCMDC-140889] | 5.118
O=C(NCC1CC1)C1CCN(C(c2ccc(Cl)cc2)c2ccc(Cl)cc2)CC1 [TCMDC-135522] | -2.377
CC1=C(C(=O)OC(C)C)C(c2ccccc2Cl)C2=C(CC(c3ccccc3)CC2=O)N1 (stereo not shown) [TCMDC-125608] | 34.25
COc1cc(NCC(C)CNCc2cn(Cc3ccccc3)c3ccccc23)nc2ccccc12 (stereo not shown) [TCMDC-140496] | 91.67
CC(=O)Nc1cc(C(=O)Nc2cccc(-c3cccc(-c4nc5c(C)cccc5[nH]4)c3)c2)ccc1C [TCMDC-137040] | 72.59
CN(C)c1ccc(-c2csc(C(=O)NCC3CCN(CC4CCCCC4)C3)c2)cc1.O=C(O)C(F)(F)F (stereo not shown) [TCMDC-134424] | 97.4
CN1CCN(Cc2ccc(-c3ccc4c(Nc5ccc(Oc6ccccc6)cc5)ccnc4c3)o2)CC1 [TCMDC-138402] | 53.53
CCCC(C)Nc1nc(C)cc(N[C@@H](Cc2ccccc2)C(=O)NCc2ccc(C)cc2)n1 (stereo partly shown) [TCMDC-134894] | -11.47
CCCNCc1ccc(-c2ccc(CN(CCOC)C(=O)COc3ccccc3Cl)cc2)nc1 [TCMDC-141541] | 51.3
O=C(NCC(c1ccc(C(F)(F)F)cc1)N1CCCC1)c1cc(-c2ccncc2)c(-c2cccc(O)c2)o1 (stereo not drawn) [TCMDC-135665] | 33.87
COc1cc(Cc2cnc(N)nc2N)cc(OCCNC(=O)OCc2ccccc2)c1OC [TCMDC-138056] | -17.39
CCCc1cc(N2CCC(N(CC)CC)C2)nc(Nc2ccc(OC)cc2)n1 (stereo not drawn) [TCMDC-132388] | -68.85
Oc1ccc(-c2ccccc2)cc1CNC1CCCCC1 [TCMDC-137603] | -11.44
COc1ccc2nc(C)cc(NN=Cc3ccccc3)c2c1 [TCMDC-123830] | 2.081
Cc1ccc(C(c2nnnn2C2CCCC2)N(Cc2ccco2)Cc2ccccc2Cl)cc1 (stereo not drawn) [TCMDC-123569] | 15.39
CC1(C)NC(N)=NC(=N)N1OCc1ccc(-c2ccccc2)cc1 [TCMDC-131591] | -7.815
CN(c1ccc(NC(=O)Nc2cc(C(C)(C)C)on2)cc1)c1ccnc(NCCN2CCOCC2)n1 [TCMDC-141706] | 2.344
N#Cc1cc(N(CCCOc2cccc(OC(F)(F)F)c2)Cc2ccccc2C(F)(F)F)ccc1C(F)(F)F [TCMDC-132783] | -11.19
CCOc1cc2ncnc(Nc3ccc(OCc4c(Cl)cccc4Cl)c(OC)c3)c2cc1OCC [TCMDC-131927] | -5.801
CC(C)c1ccc(OCC(O)CN(CCN2CCOCC2)C(=O)Nc2ccc(Br)cc2)cc1 (stereo not drawn) [TCMDC-141492] | -0.3608
Cc1onc(-c2ccccc2)c1-c1nc(NCc2ccccc2Cl)no1 [TCMDC-134205] | -12.6
CS(=O)(=O)NCCCNCc1ccc(-c2ccc(-c3nc4cc(C(F)(F)F)ccc4[nH]3)cc2)cc1.O=C(O)C(F)(F)F [TCMDC-133080] | -31.8
O=C(Nc1cccc(C(F)(F)F)c1)c1cccc(S(=O)(=O)NCC2CCCN(CC3CCCCC3)C2)c1 (stereo not drawn) [TCMDC-132770] | 87.2
